Screening results (PubChem BioAssay)
Abeta rescue – compounds reversing amyloid beta toxicity in yeast; yeast expressing A-beta42, growth rescue, OD600, 48 h; response scale: 0% DMSO, 100% iron-clioquinol control; Potency, µM (titrated, usually from 46.1 µM), most hits filed as activators; 0.063% of 410,000 active; AID 1347071; note: nearly all actives have a fitted effect of over 55% in size
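Growth rescue measured by 600 nm absorbance after 48 h yeast culture at 30 C with compound. Values normalized between DMSO and an equimolar ferric chloride plus clioquinol control.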
Mito fusion act – blocks mitochondrial division or promotes mitochondrial fusion | S. cerevisiae fusion-defective mutant growth rescue, CellTiterGlo 48 h | Potency, µM (top dose mostly 46.1 µM), most hits filed as activators | 0.23% of 320,000 active | AID 485298; note: nearly all actives have a fitted effect of over 45% in size
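Growth-rescue viability read-out: after 48 h at the non-permissive 37C in glycerol/ethanol YPEG, yeast mitochondrial fusion mutants are measured by CellTiterGlo luminescence; compounds (23 nl pinned per well) restoring growth score as division inhibitors or fusion activators.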
aSyn yeast inh – rescues yeast growth from alpha-synuclein toxicity. Yeast expressing alpha-synuclein, growth rescue, BacTiter-Glo, 24 h. Potency, µM (series often up to 46.1 µM), usual class: activators. 0.14% of 370,000 active. AID 652106; note: nearly all actives have a fitted effect of over 65% in size
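Readout is rescue of growth in alpha-synuclein-expressing yeast, so inhibitors of toxicity appear as activators. Growth after 24 hr at 30 deg C in galactose medium is quantified by luminescence.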
FUS yeast rescue – suppressors of FUS proteinopathy in yeast. S. cerevisiae FUS-expressing, growth rescue, OD600, 24 h. Potency, µM (series often up to 76.6 µM), usual class: activators. 0.24% of 390,000 active. AID 1347120; note: nearly all actives have a fitted effect of over 55% in size
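Compound concentration series was pinned onto galactose-induced FUS-expressing yeast seeded at OD 0.005. Plates sat 24hr at 30C; absorbance at 600 nm gave growth. DMSO served as background control.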
TDP43 rescue – inhibitors of TDP-43 toxicity in yeast; TDP-43 expressing yeast growth rescue, BacTiter-Glo, 24 h; Potency, µM (top dose mostly 46.1 µM), hits mostly activators; 1.8% of 410,000 active; note: nearly all actives have a fitted effect of over 50% in size
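Yeast expressing TDP-43 (pregrown in raffinose, seeded at OD600=0.02 in galactose medium) exposed to compounds 24 hr at 30 deg C. Growth read by BacTiter-Glo luminescence; rescue of toxicity appears as increased signal.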
Numbers stand for hits; n = inactive; u = inconclusive; x = no result given; [ ] = dose if it differs, or a comment. The list is not random: actives were taken first. Their share in the collection is about 2.2%. Calls come from the whole dose curve; as a rule, active = well fitted curve in the direction sought with a large enough effect; inconclusive = small, poorly fitted or top-dose-only effect, or another doubt; inactive = no such curve, though single readings can be large; an effect the other way counts as inactive or inconclusive.

SMILES	Abeta rescue	Mito fusion act	aSyn yeast inh	FUS yeast rescue	TDP43 rescue
COc1ccc(/C(N)=N/OC(=O)c2ccc3c(c2)OCO3)cc1	n	n	n	n	5.62µM
CC(C)Oc1ccc(Oc2ccc(C#C[C@H](C)N3C(=O)c4ccccc4C3=O)cc2)cn1	x	x	x	n	x
C/C(=N\OC(=O)NC1CCCCC1)c1sc(-c2ccccc2)nc1C	n	n	x	n	20µM
CCCNC(=O)Cn1nc(C)c2c(C)n(-c3ccccc3)nc2c1=O	n	x	x	n	n
CN(C(=O)c1cccc(Nc2ccc(-c3ccc4c(c3)OCCO4)nn2)c1)C1CCCCC1	n	u	n	25.1µM	n
COc1ccc(NC(=O)CCS(=O)(=O)c2ccccc2Cl)cc1S(=O)(=O)Nc1ccc(Cl)cc1	n	n	n	32µM	n
CCOC(=O)c1nnn(-c2nonc2N)c1CSc1ccc(C)cc1	n	u	n	n	22µM
CCCN1CNc2c(c(=O)[nH]c(=S)n2CCC(C)(C)C)C1	x	x	n	x	x
Cn1c(=O)oc2cc(S(=O)(=O)N3CCN(CCO)CC3)ccc21	x	x	x	n	x
CCOC(=O)CSc1nnc2n(-c3ccccc3)c(=O)c3c4c(sc3n12)CC(C(C)(C)C)CC4 (stereo unspecified)	n	x	x	u	35µM
COC(=O)C(Cc1cnc(Cl)s1)(C(=O)OC)c1ccc([N+](=O)[O-])cc1[N+](=O)[O-]	n	n	n	n	n
O=C(Nc1ccc(F)cc1F)N1CCCC(c2nc(-c3ccc(F)cc3)no2)C1 (stereo unspecified)	n	n	n	u	13µM
Cc1cc(C)c(C)c(S(=O)(=O)N2CCN(C(=S)NCC3CCCO3)CC2)c1C (stereo unspecified)	u	n	n	u	22.4µM
Cc1ccc(S(=O)(=O)N2CCN(c3nc(-c4cncn4C)nc4ccccc34)CC2)cc1	x	x	n	x	x
COC(=O)C12C=C3CC(c4ccc(C)s4)=C3C(=O)N1Cc1[nH]c3ccccc3c1C2 (stereo unspecified)	x	x	x	n	x
CC1=C(c2ccc(C(C)C)cc2)S(=O)(=O)NC1=NCc1ccccc1Br	n	x	x	n	n
Cc1c(C(=O)Nc2nc(-c3ccc(F)cc3)ns2)oc2ccc(Cl)cc12	n	x	x	n	n
O=C(N/N=C/c1cccc(F)c1)NC1CCCCC1	n	n	n	n	12.6µM
CCn1ncc(Cl)c1C(=O)NC(=S)Nc1ccccc1Br	n	n	n	n	5.6µM
CCCCC(=O)OC1=C(C(C)=O)N(Cc2ccccc2)S(=O)(=O)c2ccccc21	n	x	x	n	u
Cc1ccc(C)c(N2CCN(C(=O)c3ccc4c(Cl)c5c(nc4c3)CCCC5)CC2)c1	n	x	x	u	35.5µM
COc1ccc(C(=O)Sc2ccc(Cl)cc2)cc1OC	n	n	n	n	n
CCOC(=O)c1ccc(NC(=O)CSc2cc(-c3ccccc3)nc(C)n2)cc1	n	x	x	n	n
O=C(Nc1ccccc1)c1cc(C2CCCN(C(=O)CCc3ccccc3)C2)on1 (stereo unspecified)	n	x	n	n	18µM
Cc1c(Cl)ccc2sc(N3CCN(C(=O)c4ccco4)CC3)nc12	n	x	x	u	32µM
SMILES	Abeta rescue	Mito fusion act	aSyn yeast inh	FUS yeast rescue	TDP43 rescue
C[C@]12CC[C@H](O)CC1=CCC1C2CC[C@@]2(C)C1CC[C@@H]2NCc1ccccc1 (stereo partly specified)	n	x	n	n	1.12µM
O=C1c2ccccc2C(=O)N1c1ccc(O)cc1	x	x	n	x	x
COC(=O)N1C(=O)[C@](c2ccc(Cl)cc2)(C(C)C)N1C(=O)OC	n	n	n	n	35µM
CCOC(=O)C1=C(Cc2ccc(OC)cc2)C(=O)c2ccccc2C1=O	n	n	n	n	13µM
COc1ccccc1N1CCN(C(=O)NCc2ccc(Cl)cc2)CC1	n	n	n	n	n
Clc1cccc2sc(N3CCN(c4ccccc4)CC3)nc12	n	u	n	n	3.5µM
CCCC(=O)N1CCN(c2nc3c(OC)ccc(Cl)c3s2)CC1	n	n	n	n	20µM
C=CCC[C@@H](Cc1ccc(F)cc1)C(=O)OC[C@@H]1CCCN1C(=O)[C@H](CC=C)CC(=O)N[C@H](CO)Cc1ccccc1	n	x	u	20µM	u
CC1Cn2c(C(=O)NCCc3ccc(Cl)cc3)cc3cccc(c32)S1 (stereo unspecified)	n	x	x	n	n
